PubChem BioAssay (NCATS)
Records with an inconclusive call do not appear. The source made the active and inactive calls. The call rests on the fitted dose curve; in most records, active means well fitted curve in the direction sought with a large enough effect; inconclusive means small, poorly fitted or top-dose-only effect, or another doubt; inactive means no such curve, though single readings can be large; an effect the other way counts as inactive or inconclusive.

Legend:
[1] = S16 Schwann cell PMP22 intronic element firefly luciferase assay (AID 624032); further: nearly all actives have a fitted effect of over 30% in size; further: potency means the concentration at half of the fitted maximal effect
Summary of the method: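 Luciferase reporter of PMP22 intronic-element expression in stably transfected S16 rat Schwann cells, read by ONE-Glo luminescence after 24 h compound exposure at 37 C. Activity scaled between DMSO (0%) and positive-control PTC124; concentration-effect curves quality-classified.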

ATS95 = assay: qHTS profiling for inhibitors of Plasmodium falciparum proliferation (AID 504749); further: nearly all actives have a fitted effect of over 60% in size; further: potency means the concentration at half of the fitted maximal effect; details: P. falciparum in erythrocytes, SYBR Green DNA, 72 h; series mostly up to 12.8 µM
Summary of the method: (§1)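 Three-day growth assay of blood-stage parasites in erythrocytes (0.3% parasitemia, 2.5% hematocrit) at 37 C, 5% CO2, quantified by SYBR Green DNA staining after overnight detergent lysis.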

C2A = assay: as above; details: P. falciparum in erythrocytes, SYBR Green DNA, 72 h; series mostly up to 12.8 µM
Summary of the method: as §1

CP215 = assay: as above; details: P. falciparum in erythrocytes, SYBR Green DNA, 72 h; series mostly up to 28.7 µM
Summary of the method: as §1

CP217 = assay: as above; details: P. falciparum in erythrocytes, SYBR Green DNA, 72 h; series mostly up to 12.8 µM
Summary of the method: as §1

CP237 = assay: as above; details: P. falciparum in erythrocytes, SYBR Green DNA, 72 h; series mostly up to 12.8 µM
Summary of the method: as §1

CP252 = assay: as above; details: P. falciparum in erythrocytes, SYBR Green DNA, 72 h; series mostly up to 12.8 µM
Summary of the method: as §1

CP269 = assay: as above; details: P. falciparum in erythrocytes, SYBR Green DNA, 72 h; series mostly up to 12.8 µM
Summary of the method: as §1

CP286 = assay: as above; details: P. falciparum in erythrocytes, SYBR Green DNA, 72 h; series mostly up to 12.8 µM
Summary of the method: as §1

CP291 = assay: as above; details: P. falciparum in erythrocytes, SYBR Green DNA, 72 h; series mostly up to 12.8 µM
Summary of the method: as §1

CP305 = assay: as above; details: P. falciparum in erythrocytes, SYBR Green DNA, 72 h; series mostly up to 12.8 µM
Summary of the method: as §1

CP335 = assay: as above; details: P. falciparum in erythrocytes, SYBR Green DNA, 72 h; series mostly up to 12.8 µM
Summary of the method: as §1

DFO2036 = assay: as above; details: P. falciparum in erythrocytes, SYBR Green DNA, 72 h; series mostly up to 12.8 µM
Summary of the method: as §1

DIV30 = assay: as above; details: P. falciparum in erythrocytes, SYBR Green DNA, 72 h; series mostly up to 12.8 µM
Summary of the method: as §1

ECU = assay: as above; details: P. falciparum in erythrocytes, SYBR Green DNA, 72 h; series mostly up to 12.8 µM
Summary of the method: as §1

P93_24 = assay: as above; details: P. falciparum in erythrocytes, SYBR Green DNA, 72 h; series mostly up to 12.8 µM
Summary of the method: as §1

P94_40 = assay: as above; details: P. falciparum in erythrocytes, SYBR Green DNA, 72 h; series mostly up to 12.8 µM
Summary of the method: as §1

PC26 = assay: as above; details: P. falciparum in erythrocytes, SYBR Green DNA, 72 h; series mostly up to 12.8 µM
Summary of the method: as §1

TAB165 = assay: as above; details: P. falciparum in erythrocytes, SYBR Green DNA, 72 h; series mostly up to 12.8 µM
Summary of the method: as §1

[2] = qHTS Assay for Identification of Small Molecule Agonists for Thrombopoietin (TPO) Signaling Pathway (AID 917)
Summary of the method: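 Activators of TPO signaling were sought in murine Ba/F3 cells transfected with the human receptor, using a luciferase gene driven by the Glycoprotein IIb promoter; 24-hr compound exposure at 37 C alongside 26 pM TPO, in IL-3-free medium.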

Measured: Potency

CC[C@@]12CCCN3CCc4c(n(c5ccccc45)C(=O)C1)[C@H]32
not listed: [2]
inactive: all other assays above

C[C@@](N)(Cc1ccc(O)c(O)c1)C(=O)O
inactive: [2]

CO[C@]1(NC(=O)CSCC#N)C(=O)N2C(C(=O)O)=C(CSc3nnnn3C)CS[C@H]21
inactive: all assays above

CCn1cc(C(=O)O)c(=O)c2cc(F)c(N3CCN[C@@H](C)C3)c(F)c21
not listed: CP286 | CP291 | CP305 | CP335
inactive: all other assays above

O=C(O)CNC(=O)[C@@H](CS)Cc1ccccc1
inactive: [2]

Cc1cccc(C)c1OC[C@H](C)N
inactive: [2]

CO/N=C(\C(=O)N[C@@H]1C(=O)N2C(C(=O)O)=C(COC(C)=O)CS[C@@H]12)c1csc(N)n1
inactive: all assays above

C[C@@H]1c2cccc(O)c2C(O)=C2C(=O)[C@@]3(O)C(O)=C(C(N)=O)C(=O)[C@@H](N(C)C)[C@@H]3[C@@H](O)[C@@H]21
active: CP335 4.26 µM
inactive: [2] | [1] | CP215 | CP217

N[C@H](C(=O)N[C@@H]1C(=O)N2C(C(=O)O)=C(Cl)CS[C@@H]12)c1ccccc1
inactive: [2]

CCCCCN(CCCCC)C(=O)[C@H](CCC(=O)O)NC(=O)c1ccc(Cl)c(Cl)c1
inactive: [2]

N[C@@H](CO)C(=O)NNCc1ccc(O)c(O)c1O
not listed: [2]
inactive: all other assays above

COc1ccc([C@H]2Sc3ccccc3N(CCN(C)C)C(=O)[C@H]2OC(C)=O)cc1
inactive: [2]

O=C(C1CCCCC1)N1CC(=O)N2CCc3ccccc3[C@@H]2C1
active: [1] 36.1 µM

CC(=O)OCC1=C(C(=O)O)N2C(=O)[C@@H](NC(=O)Cc3cccs3)[C@@H]2SC1
inactive: [2]

O=C(c1ccccc1)c1ccc2n1CC[C@H]2C(=O)O
inactive: all assays above

CCCN[C@@H](C)C(=O)Nc1ccccc1C
inactive: all assays above

COc1cc(=O)n(C)c2c(OC[C@@H](O)C(C)(C)O)cccc12
inactive: [2]

C[C@@H](CCc1ccccc1)NC[C@H](O)c1ccc(O)c(C(N)=O)c1
not listed: DFO2036 | DIV30 | ECU | [2]
inactive: all other assays above

NC(=O)c1cc[n+](CC2=C(C(=O)O)N3C(=O)[C@@H](NC(=O)[C@H](c4ccccc4)S(=O)(=O)[O-])[C@@H]3SC2)cc1
active: ATS95 3.55 µM | CP237 1.41 µM | CP269 1.61 µM | CP286 1.78 µM | CP305 2.56 µM | CP335 1.61 µM | DFO2036 1.78 µM | DIV30 2.28 µM | ECU 2 µM | P93_24 1.26 µM | P94_40 1.26 µM | PC26 1.81 µM | TAB165 1 µM
inactive: [2] | [1]

CC(C)(C)NC[C@H](O)c1cc(O)cc(O)c1
not listed: [1]
inactive: all other assays above

CCCN(CCC)C(=O)[C@@H](CCC(=O)O)NC(=O)c1ccccc1
inactive: all assays above

CC[C@]1(C)CC(=O)NC1=O
inactive: all assays above

c1ccc([C@@H]2CN3CCSC3=N2)cc1
inactive: [2]

CC(=O)OCC1=C(C(=O)O)N2C(=O)[C@@H](NC(=O)CSc3ccncc3)[C@@H]2SC1
inactive: all assays above

CCN(CC)CCC[C@H](C)Nc1c2ccc(Cl)cc2nc2ccc(OC)cc12
active: ATS95 0.631 µM | C2A 0.447 µM | CP215 1.69 µM | CP217 0.794 µM | CP237 0.316 µM | CP252 0.794 µM | CP269 0.757 µM | CP286 0.282 µM | CP291 0.379 µM | CP305 0.379 µM | CP335 0.536 µM | DFO2036 0.398 µM | DIV30 1.07 µM | ECU 0.447 µM | P93_24 0.562 µM | P94_40 0.562 µM | PC26 0.675 µM | TAB165 0.398 µM

C[C@@H](COc1ccccc1)N(CCCl)Cc1ccccc1
inactive: [2]

C[C@@H](C(=O)O)c1cccc(C(=O)c2ccccc2)c1
inactive: [1]

CCC[C@H]1C(=O)N2C(N(C)C)=Nc3ccc(C)cc3N2C1=O
not listed: [2]
inactive: all other assays above

CN(C)[C@H]1C(=O)C(C(=O)NCN2CCCC2)=C(O)[C@]2(O)C(=O)C3=C(O)c4c(O)cccc4[C@@](C)(O)[C@H]3C[C@@H]12
not listed: [1] | [2]
inactive: all other assays above

CN(C)CC[C@@H](c1ccccc1)c1ccccn1
inactive: [2]

CO[C@H]1C[C@@H](O[C@@H]2[C@H](C)[C@H](O[C@@H]3O[C@@H](C)C[C@@H](N(C)C)[C@@H]3O)[C@H](C)C[C@]3(CO3)C(=O)[C@H](C)[C@H](O)[C@H](C)[C@H](C)OC(=O)[C@@H]2C)O[C@@H](C)[C@H]1O
not listed: [2]
inactive: all other assays above

CC[C@H](NC(C)C)[C@H](O)c1ccc(O)c(O)c1
active: [1] 11.4 µM
not listed: [2]
inactive: all other assays above

CC1=C(C(=O)O)N2C(=O)[C@@H](NC(=O)[C@@H](N)c3ccccc3)[C@@H]2SC1
inactive: [2]

CCN(CC)CC#CCOC(=O)[C@@](O)(c1ccccc1)C1CCCCC1
inactive: [1] | CP215 | CP252
active: ECU 12.6 µM

CC1(C)O[C@@H]2C[C@H]3[C@H]4C[C@H](F)C5=CC(=O)C=C[C@@]5(C)[C@@H]4[C@H](O)C[C@]3(C)[C@]2(C(=O)CO)O1
not listed: [2]
inactive: all other assays above
